In ChEMBL document CHEMBL4513216, “Probing the Open Global Health Chemical Diversity Library for Multistage-Active Starting Points for Next-Generation Antimalarials” (ACS Infect Dis, 2020) one finds INHIBITION data, which are given here for 51 compounds.

SMILES strings stand for the structures. Screen size: about 69,000 compounds; about 8,600 (12%) showed an effect of 50% or more. This excerpt belongs to a sample that is enriched for strong results.

This assay has as its system Plasmodium berghei. Briefly: Screen against P. berghei liver stage (PbLuc), transformed with Luciferase, at 10uM. The class given is functional, HepG2. Conditions: tested at 10 uM.
Turning to `O=C(CCn1cccn1)NCCOc1cccc(Cl)c1`, the INHIBITION is 54.4%.
The figure for `CC(C)Sc1nnnn1C1CCCC1` is 66.9%; for `O=S(=O)(NCC(O)c1ccc2c(c1)CCO2)c1ccccc1F` (stereo unspecified) it is 50.5%.
The value for `CC(C)(C)c1cc(CN2C[C@@H]3CC[C@H]2CN(Cc2ccccn2)C3)n[nH]1` was -2.73%; that for `COc1ccccc1CNC(Cc1cccs1)c1nc(C)c(C)s1` (stereo unspecified) was 55.6%; that for `O=c1[nH]c(COc2ccccc2Cl)nc2c1CCNC2` was 2.15%.
The value for `O=C1COC2(CCN(CC3CCC3)CC2)CN1c1cncnc1` was 8.67%; that for `CN1CCN(Cc2nnc(C3CCN(CC4CC4)CC3)n2C)CC1` was -17%.
Turning to `CN(C(=O)COc1ccc(-c2noc(C3CCCO3)n2)cc1)C1CC1` (stereo unspecified), the INHIBITION came to -27.3%.
The value for `CC(C)=CCCC(C)CN1CCC(n2cc(C(=O)NCCO)nn2)CC1` (stereo unspecified) was 60.9%; that for `Cc1cnn(CC2CCCN2Cc2nc3ccccc3c(=O)[nH]2)c1` (stereo unspecified) was 26.4%; that for `CCN(CC1CN(CC2CCC2)CCO1)c1cccnn1` (stereo unspecified) was 62.8%.
The figure for `CC(c1nc(C2CC2)no1)N1CCN(CC(=O)N2CCOCC2)CC1` (stereo unspecified) is 10.7%; for `COC(=O)c1cccc(C(=O)N2CCN(c3cc(C)ccc3C)CC2)n1` it is -19.4%; for `N#Cc1cc(F)ccc1NCC1CCN(S(=O)(=O)C(F)F)CC1` it is 65.3%.
In the case of `Cn1cc(C[C@H]2[C@H](O)CCN2CC2CC2)cn1`, the INHIBITION is 18.8%.
For the compound `CCNC(=O)CCC(=O)NCC1(O)CCC(C(C)(C)C)CC1` (stereo unspecified), the INHIBITION was found to be -23.8%.
The figure for `Cc1cc(N2CCC(NC(C)Cc3ccsc3)CC2)nc(C)n1` (stereo unspecified) is 27.9%.
For the compound `c1cc2c(cc1Cn1cc(C3CCOC3)nn1)OCO2` (stereo unspecified), the INHIBITION came to 17.6%.
The figure for `CC(C)[C@@H]1CN(C(=O)c2ccc3c(c2)CCCO3)C[C@H]1NS(C)(=O)=O` is 71.1%; for `O=C1CCC2(CCCN(Cc3ccccc3F)C2)N1CC1CC1` (stereo unspecified) it is -19.6%; for `Cc1nc(CC(=O)N2CCn3c(nnc3C(C)C)C2)cs1` it is 18.15%.
The figure for `Clc1ccc2cccnc2c1CNC1CCc2ncnn2C1` (stereo unspecified) is -92.9%.
The figure for `CN1CCN(c2ccc(CO)cc2F)CC1` is 68.4%; for `Cc1nn(CN(CC(C)C)C2CC2)c(=O)c2noc(C)c12` it is -199%; for `CC1=Nc2c(c(=O)[nH]n2C(C)C)C(c2ccc3c(c2)n(C)c(=O)n3C)S1` (stereo unspecified) it is -39.6%.
Take `Cc1nc(CN2CCO[C@@H]3CN(Cc4nccs4)C[C@@H]3C2)cs1`: the INHIBITION was 3.69%.
Take `Cc1ccccc1S(=O)(=O)NC(=O)CSc1ccc2c(c1)OCCO2`: the INHIBITION is 5.65%.
The figure for `O=C(c1ccc(-n2cnnc2)nc1)N1CCCC(O)(CO)CC1` (stereo unspecified) is 8.38%; for `CC(C(=O)N1CCN(C)CC1)n1cc(Br)cn1` (stereo unspecified) it is 21.7%; for `Cc1cccc(CN2CCN(Cc3ccccc3)CC(O)C2)n1` (stereo unspecified) it is 16.8%.
On to `F[C@@H]1CN(CC2CCCCC2)C[C@@H]1OCc1nc2ccccc2o1`, for which the INHIBITION is recorded as 29.8%.
The figure for `O=C(c1cc(Cl)c[nH]1)N1CCCC(c2cc(C(F)(F)F)[nH]n2)C1` (stereo unspecified) is 88.2%; for `Cc1cnn(CC(C)NCc2cccnc2)c1` (stereo unspecified) it is -3%; for `COc1ccc(C(C(=O)O)N(C)Cc2c(C)nn(C)c2C)c(C)c1` (stereo unspecified) it is 26.9%.
The figure for `Cc1ccc(CC(=O)N2CCCC(c3ccn[nH]3)C2)cn1` (stereo unspecified) is 22.965%; for `Cn1cnnc1CC1CCN(Cc2nn(C)c3cccc(Cl)c23)CC1` it is 75.4%.
In the case of `Cc1cc(COC(=O)[C@@H]2Cc3ccccc3CN2S(C)(=O)=O)no1`, the INHIBITION is listed as 5.91%.
For `O[C@]12CCNC[C@H]1CN(c1nccc3ccccc13)CC2`, the INHIBITION turned out to be 53.9%.
The value for `c1ccc(-c2nnc(CN3CCCC3Cn3cncn3)o2)cc1` (stereo unspecified) was -41.6%.
The figure for `CCC1C(=O)NCCN1c1cc(C)ncn1` (stereo unspecified) is 26.8%; for `Cc1cnn(CC(C)NCc2csc(-c3ncccn3)n2)c1` (stereo unspecified) it is -3.2%.
The figure for `Cc1[nH]c2nc(CNc3ccccc3Cl)nn2c(=O)c1C` is -7.83%; for `CC(Cn1cccn1)NCc1nc(-c2ccccc2Cl)no1` (stereo unspecified) it is 25.1%; for `CC(C)c1noc(CCCC(=O)Nc2cccc(F)c2)n1` it is 27%.
Consider `CC(=O)c1cccc(S(=O)(=O)NCc2cccnc2N(C)C)c1`, for which the INHIBITION is recorded as 42%.
The value for `Cc1ccccc1C(=O)N1C[C@@H]2COC[C@]2(COCc2cccnc2)C1` was 1.9%; that for `Cc1cc(C)n(CC2CN(Cc3ccc(C(N)=O)cc3)CCO2)n1` (stereo unspecified) was 46.1%; that for `CCc1nc(C)c(C(=O)NCCN2CCC(C)CC2)s1` was 15.6%.
`Cc1nccn1CCCn1cncc1-c1ccc2c(c1)CCC(C)N2C` (stereo unspecified): the INHIBITION amounted to 87.7%.
The figure for `Cc1nccc(C2(C)CCCNC2)n1` (stereo unspecified) is 40.4%.
